In the library only some 3.9% were active in any assay of this set; here they are far more common.
D1 antagonist: human D1 dopamine receptor antagonism; P21728; HEK293 TREx D1 cells, calcium flux, dopamine EC80; stronger effect = lower value; activity change, negative = inhibition, % at 10 µM; 3.2% of 360,000 active; in the data active = activity change below about -30%
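HEK293 T-REx cells expressing inducible, force-coupled D1 receptor; no-wash Ca dye, 30–90 min RT. Cmpd → 180 s read at 1 Hz → EC80 DA → 180 s read.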
D1 agonist: human D1 receptor agonism. P21728. HEK293 T-REx D1 cells, calcium flux, agonist mode. activation, % at 2 µM. 1% of 360,000 active; in the data active = activation above about 30%
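Inducible HEK293 T-REx D1 cells, force-coupled to calcium signalling, were plated at 4000 cells/well with tetracycline and held overnight at 30 C. After no-wash calcium dye loading, compound-evoked calcium rise over 180 s flagged agonists.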
GALK inh: galactokinase (human) inhibition. Purified GALK, Kinase-Glo residual ATP luminescence. Potency, µM (doses to about 57.5 µM), actives largely listed as inhibitors. 0.007% of 270,000 active
Target sequence (P51570 whole entry, looked up): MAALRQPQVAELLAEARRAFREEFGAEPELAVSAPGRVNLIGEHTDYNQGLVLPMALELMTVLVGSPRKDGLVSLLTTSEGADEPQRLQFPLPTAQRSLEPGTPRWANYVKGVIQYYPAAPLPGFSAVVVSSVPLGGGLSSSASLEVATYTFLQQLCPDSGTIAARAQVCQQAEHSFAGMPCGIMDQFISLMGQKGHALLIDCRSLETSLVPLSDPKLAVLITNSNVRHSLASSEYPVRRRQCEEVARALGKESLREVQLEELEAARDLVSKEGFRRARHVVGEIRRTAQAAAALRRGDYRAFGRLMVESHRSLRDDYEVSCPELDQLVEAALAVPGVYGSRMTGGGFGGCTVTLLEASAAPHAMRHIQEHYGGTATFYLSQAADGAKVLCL
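GALK at 5 nM final was combined with compound, 35 uM ATP and 100 uM galactose in HEPES pH8.0 with MgCl2 and DTT. The reaction ran one hour at room temperature before luminescent ATP detection.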
D1 PAM: potentiators of human D1 dopamine receptor. P21728. HEK293 TREx D1 cells, calcium flux, dopamine EC20 potentiation. potentiation, % at 10 µM. 0.036% of 360,000 active. AID 504651; in the data active = potentiation above about 30%
Eya2 phos inh: inhibitors of human Eya2 phosphatase activity; AID 488837; 0.006% of 330,000 active; O00167; recombinant Eya2, OMFP fluorescence dephosphorylation (OMFP is methylfluorescein phosphate); Potency, µM (top dose mostly 76.9 µM), actives largely listed as inhibitors
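Eya2 protein (added as 0.2 uM solution) was preincubated with compound for 10 min at ambient temperature in 50 mM HEPES pH 7.5, 50 mM NaCl, 5 uM MgCl2, 0.05% BSA, 1 mM DTT. OMFP (added at 50 uM) then reacted 10 min; fluorescence read at 485/525 nm.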
USP2a inh: inhibitors of human ubiquitin-specific protease USP2a; 0.01% of 330,000 active; O75604; Potency, µM (doses to about 38.3 µM), most hits filed as inhibitors; USP2 core, Ub-CHOP2 coupled fluorogenic reporter, 485/531; AID 463254
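Deubiquitinase activity read as fluorescence (485/531 nm) after Ub-CHOP2 cleavage activates the enterokinase reporter on its substrate; USP2 core 10nM, Ub-CHOP2 and substrate 25nM each, 30min compound preincubation then 60min RT; data normalized to NEM, curves fitted.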
Numbers stand for hits; 0 = inactive; ? = inconclusive; - = no result shown; ! = a repeat was not active. Unless noted, calls come from the whole dose curve; as a rule, active = well fitted inhibition curve with a large enough effect; inconclusive = small, poorly fitted or top-dose-only effect, or effect the other way; inactive = flat fitted curve, though single readings scatter.

SMILES | D1 antagonist | D1 agonist | GALK inh | D1 PAM | Eya2 phos inh | USP2a inh
Cc1ccc(OCc2nc3ccccc3n2CCOc2ccc(Cl)cc2)cc1 | 0 | 41 | - | 0 | - | -
CCN(CC)S(=O)(=O)c1ccc(S(=O)(=O)N2CCN(CCC#N)CC2)cc1 | 0 | 0 | 0 | 0 | 0 | 0
COc1cccc(-c2cc(C(F)(F)F)c3c(N)c(C#N)sc3n2)c1 | 0 | 34.3 | 0 | 0 | 0 | 0
COc1ccc(-c2cc(C(F)(F)F)c3c(N)c(C(=O)NCCSC)sc3n2)cc1 | 0 | 31.1 | 0 | 0 | ? | 0
CCCn1c(=N)n(CC(=O)OCC)c2ccccc21 | 0 | 0 | 0 | 0 | 0 | 0
O=C(OCc1ccccc1Cl)c1ccc(-n2cnnc2)cc1 | -36 | 0 | 0 | 0 | 0 | 0
NC(=O)c1ccsc1NC(=O)c1ccc(S(=O)(=O)N2CCCc3ccccc32)cc1 | 0 | 0 | - | 0 | 0 | 0
O=C(NCCN1C(=O)S/C(=C\c2ccc(F)cc2)C1=O)C1CCN(S(=O)(=O)c2cccs2)CC1 | 0 | 0 | 0 | 0 | 0 | 0
CCN(CC)CC(=O)N1c2ccccc2Sc2ccccc21 | 0 | 0 | 0 | 0 | 0 | 0
Cc1cccc2c1-c1sc(C(=O)Nc3ccccc3C(N)=O)cc1CO2 | 0 | 0 | - | 0 | - | -
COc1ccccc1NC(=O)c1c(C)cc(C)nc1SCC(=O)Nc1cccc(C)c1 | 0 | 72 | - | 0 | - | -
CCOC(=O)Cn1c(=N)n(Cc2ccc(C(C)(C)C)cc2)c2ccccc21 | 0 | 48 | - | 0 | - | -
Clc1ccc(-n2ncc3c(NCc4ccco4)ncnc32)cc1 | -44.4 | 0 | 0 | 0 | 0 | 0
Cc1cc(=O)n2nc(N3CCCC(C(=O)Nc4ccc(C)c(C)c4)C3)sc2n1 (configuration not stated) | -59 | 0 | - | 0 | 0 | 0
N#CC1=C(N)S[C@@H](C(=O)c2ccc(F)cc2)[C@@H]1c1cccs1 | -43 | 0 | 0 | 0 | 0 | 0
CC(NC(=O)c1cc(-c2cccnc2)nc2ccc(Br)cc12)C1CCCO1 (configuration not stated) | -33.7 | 0 | 0 | 0 | 0 | 0
Cc1cc2oc(C(=O)Nc3c(C(=O)Nc4ccccc4)oc4ccccc34)cc(=O)c2cc1C | -42.9 | 0 | - | 0 | - | -
CCCCN1CCc2nc(N3CCN(c4ncccn4)CC3)ncc2C1 | 0 | 0 | - | 0 | - | -
O=C(NCc1ccc(F)cc1)C1CCCN(C(=O)Nc2ccccc2)C1 (configuration not stated) | 0 | 0 | 0 | 0 | 0 | 0
CCn1cc(/C=N/NC(=O)c2ccc(C#N)cc2F)c2ccccc21 | 0 | 0 | 0 | 0 | 0 | 0
CC1CCc2cc(F)ccc2N1C(=O)CSc1nnc2c(n1)[nH]c1ccc(F)cc12 (configuration not stated) | -36.5 | 0 | 0 | 0 | 0 | 0
CCOC(=O)c1cccc(NC(=O)N2CCC(CN3CCCCCC3)CC2)c1 | 0 | 0 | - | 0 | - | -
Cc1ccc(Cl)cc1N1CCN(C(=O)c2cc3c(=O)n(C)c4ccccc4c3n2C)CC1 | -36 | 0 | 0 | - | 0 | 0
O=C(/C=C/c1ccccc1)NC(N1CCOCC1)C(Cl)(Cl)Cl (configuration not stated) | -34 | 0 | 0 | 0 | 0 | 0
CCCc1nc(SC)ncc1C(=O)N1CCN(c2ccc(Cl)cc2)CC1 | 0 | 0 | - | 0 | - | -
SMILES | D1 antagonist | D1 agonist | GALK inh | D1 PAM | Eya2 phos inh | USP2a inh
CCc1ccc2oc(C(=O)Nc3cc(Cl)ccc3OC)cc(=O)c2c1 | -48 | 0 | - | 0 | - | -
Cc1cc(C)nc(/N=C(\N)Nc2ccc(CC(=O)OC(C)C)cc2)n1 | -50 | 0 | 0 | 0 | 0 | 0
COC(=O)c1ccccc1NC(=O)NC1CCCCC1 | -44.2 | 0 | 0 | 0 | 0 | 0
CN(C)CC/C=C1\c2ccccc2COc2ccccc21 | -78.8 | 0 | 0 | 0 | 0 | 0
CC(C)Cc1ccc(S(=O)(=O)Nc2cccnc2)cc1 | 0 | 0 | - | 0 | 0 | 0
COC(=O)c1ccc(OC)c(CN2CCCN(Cc3ccc(C)cc3)S2(=O)=O)c1 | -33.9 | 0 | - | 0 | - | -
O=C(Nc1ccc(Cl)cc1)N1CCC(c2nc(-c3ccc(F)cc3)no2)CC1 | -50 | 0 | 0 | 0 | 0 | 0
Cc1c(C(=O)c2ccc(F)cc2)c2ccccn2c1CCc1ccccn1 | -53.6 | 0 | 0 | 0 | 0 | 0
COc1ccc(C(=O)NC2CC2)cc1OC1CCN(Cc2ccc(F)cc2)CC1 | -40.4 | 0 | 0 | 0 | 0 | 0
COc1cccc(NC(=O)c2nnn(Cc3cccc(C(F)(F)F)c3)c2N)c1 | 0 | 62.9 | - | 0 | - | -
N#C/C(=C/c1ccccc1Cl)c1nc2ccccc2c(=O)[nH]1 | 0 | 0 | - | 0 | - | -
COC(=O)c1[nH]c2ccc(Br)cc2c1NC(=O)CN1CCCCC1CCO (configuration not stated) | -41 | 0 | - | 0 | 0 | 0
CC(C)S(=O)(=O)c1csc(C(=O)Nc2ccc(F)cc2)c1N | -55.6 | 0 | 0 | 0 | 0 | 0
Fc1ccc2[nH]c3c(N4CCc5ccccc5C4)ncnc3c2c1 | -35.3 | 0 | 0 | 0 | 0 | 0
COc1cccc(N2CCN(C(=O)c3cc(C)oc3C)CC2)c1 | -42.8 | 0 | - | 0 | 0 | 0
Cc1cc2cc(CNC(=O)C3CCCC3)ccc2n1C | -30.1 | 0 | 0 | 0 | 0 | 0
COc1cc2c(=O)n(CCC(=O)NCC3CCCO3)c(=O)n(CC(=O)c3ccc(Cl)cc3)c2cc1OC (configuration not stated) | -30 | 0 | 0 | 0 | 0 | 0
COc1ccc(C(=O)N2CCC(C(=O)Nc3ccccc3Cl)CC2)cc1 | 0 | 0 | - | 0 | - | -
Cc1cccc(NC(=O)c2oc3ccccc3c2NC(=O)c2cc(=O)c3ccccc3o2)c1 | 0 | 0 | - | 0 | - | -
COCCn1nnnc1CN(CCc1ccccc1)Cc1cc2ccc(C)cc2[nH]c1=O | -37.7 | 0 | 0 | 0 | 0 | ?
CCCNC(=O)c1onc(CSc2ccccn2)c1C(=O)NCCC | -37.5 | 0 | 0 | 0 | 0 | 0
COc1cccc(-c2nnc3n(Cc4ccccc4Cl)c(=O)c4ccccc4n23)c1O | 0 | 0 | - | 0 | - | -
COCCN(C(=S)Nc1ccccc1OC)C1CCN(C(C)=O)CC1 | -35 | 0 | 0 | 0 | 0 | 0
COC(=O)c1ccccc1NC(=O)NC1CC1 | 0 | 0 | 0 | 0 | 0 | 0
Cc1cc(C)n2cc(CSCC(=O)O)nc2n1 | -35 | 0 | 0 | 0 | 0 | 0
CC(=O)Nc1sc(N/N=C\c2ccc(O)cc2)nc1-c1cccs1 | 0 | 0 | 0 | 0 | 0 | 0
CCOc1ccccc1NC(=O)c1nc(S(=O)(=O)Cc2cccc(C)c2)ncc1Cl | -31! | 0 | 0 | 0 | 0 | 0
Cc1ccc2occ(CC(=O)Nc3ccc(S(=O)(=O)N4CCCC(C)C4)cc3)c2c1 (configuration not stated) | 0 | 0 | - | 0 | - | -

Screens deposited in PubChem by National Center for Advancing Translational Sciences (NCATS).
